PfM18AAP inh: PfM18AAP inhibitors, malaria aminopeptidase, primary screen, biochemical, QFRET, recombinant enzyme; M18 aspartyl aminopeptidase (Plasmodium falciparum 3D7); H-Glu-NHMec fluorogenic cleavage; inhibition, % at 7.35 µM; 290,000 compounds, 1.2% hits;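 active = inhibition above the campaign mean inhibition over all tested compounds plus 3 SD, cut at about 28% in these data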;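 also: 0% = plate median of test compound wells and 100% = 2 mM ZnCl2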
HIF act: HIF pathway transcriptional activators, primary screen, cell-based, U2OS HRE-luciferase, luminescence; U2OS HRE-luciferase reporter; normalized: DMSO 0%, desferrioxamine 100%; activation, % at 7.5 µM (by protocol); 300,000 compounds, 0.32% hits; AID 1910, 2009;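 active = mean activation of at least 10% of the iron chelator positive control signal, with at least half of replicates also reaching 10%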
ALR H2O2 inh: inhibitors of human ALR sulfhydryl oxidase, primary screen, biochemical, H2O2 detection, HRP-luminol luminescence, single point. FAD-linked sulfhydryl oxidase ALR (Homo sapiens), P55789. purified ALR, DTT oxidation. inhibition, % (test concentration not listed). 290,000 compounds, 3.8% hits;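 active = mean replicate inhibition above about 79%, with every replicate also reaching it, limit read from the data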
Target sequence (P55789 whole entry, looked up): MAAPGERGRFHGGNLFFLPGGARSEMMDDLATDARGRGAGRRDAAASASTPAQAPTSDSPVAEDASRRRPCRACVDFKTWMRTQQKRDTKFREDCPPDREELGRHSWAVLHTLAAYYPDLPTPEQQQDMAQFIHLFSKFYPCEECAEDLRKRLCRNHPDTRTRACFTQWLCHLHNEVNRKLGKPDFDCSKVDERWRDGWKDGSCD
SUMO Mot1 rescue: yeast Mot1-301 growth rescue at high temperature, primary screen, SUMOylation pathway inhibitor project, S. cerevisiae, ATP luminescence, 38.5C | S. cerevisiae Mot1-301 growth rescue; percent above DMSO median, 100 means doubled | growth rescue, % at 18.8 µM | 320,000 compounds, 1% hits;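 active = every valid replicate shows activation above 250% relative to neutral control wells; inactive = the rest, any valid replicate at or below 250%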;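 also: OY570 slx delta 5 strain wells were the positive control but not used for scaling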
Mot1 SUMO dose: growth restoration of Mot1-301 yeast on galactose, dose response, SUMO pathway inhibitor project, whole organism, S. cerevisiae, ATP luminescence, cherry-picked samples; growth activity, percent, % at 42 µM; shares compounds with SUMO Mot1 rescue; AID 493004, 2010; S. cerevisiae Mot1-301 galactose growth, 24 h; -100 = growth of slx-deleted rescue strain; 2,300 tested, under 10 active;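 active = Signal drops as the depositor expects, and the fitted half-maximal dose is no more than ten times the top valid tested dose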;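 also: more negative values mean stronger growth rescue toward the control strain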
* hit, by the source's call; i = inactive; ? = inconclusive; / = not tested or not shown; + = active, no number; [ ] = dose if it differs, or a comment. An excerpt weighted towards active compounds, which were near 5.3% of everything screened.

SMILES	PfM18AAP inh	HIF act	ALR H2O2 inh	SUMO Mot1 rescue	Mot1 SUMO dose
Cc1ccc2c(c1)-c1ncc(C(=O)c3cc(Br)ccc3O)cc1CO2	1.1	0.0	-5.5	-4.2	/
COC(=O)c1ccccc1NC(=O)CSc1[nH]c(=O)cc(C)c1C#N	-4.4	0.4	-5.4	0.8	/
CCOC(=O)N1CCN(C(=O)C2CCN(c3nnc(-n4cccc4)s3)CC2)CC1	9.4	0.0	-1.3	-4.3	/
COc1ccc(CNC(=O)Cc2ccc(NC(=O)C3=C(C)OCCS3)cc2)cc1	5.2	3.2	-2.5	20.8	/
CN(C)c1cccc(C(=O)Nc2cc(C(F)(F)F)ccc2-n2cnc3ccccc32)c1	-9.9	-0.4	/	399.9*	0.5
C=CCN1C(=O)/C(=C2/Sc3ccc(OC)cc3N2C)SC1=Nc1ccccc1	-8.0	-1.0	-5.6	+	0.0
COc1cc(N)ccc1-c1cc2ccccc2oc1=O	-0.1	0.8	60.1	16.6	/
Oc1c(Br)cc(Br)cc1/C=N/n1c(-c2ccccc2)n[nH]c1=S	14.9	0.0	/	643.7*	-1.5
COc1ccc(NS(=O)(=O)c2cc(N)ccc2N2CCCC2)cc1	/	/	31.8	8.1	/
COc1ccc(N(C(=O)c2ccco2)C(C(=O)NC2CCCCC2)c2ccccc2)cc1 (stereo not given)	-5.7	-0.1	2.1	693.6*	0.5
CC(C)N(Cc1ccccc1)C(=O)COC(=O)c1cc(S(=O)(=O)N(C)C)ccc1N1CCCC1	/	/	-22.5	-10.9	/
CCOc1ccc(N(CC(=O)NC2CCC(C)CC2)S(=O)(=O)c2c(C)noc2C)cc1 (stereo not given)	-0.7	-0.4	-3.6	461.2*	0.0
Cc1c(-n2c(-c3ccccc3)nc3ccccc3c2=O)c(=O)n(-c2ccccc2)n1C	-7.9	-0.5	-2.5	-3.7	/
c1ccc(CCCc2nc(-c3cccnc3)no2)cc1	-6.2	1.2	/	627.9*	0.3
CCc1ccc(N2CC(C(=O)OCC(=O)c3c(N)n(CC(C)C)c(=O)n(C)c3=O)CC2=O)cc1 (stereo not given)	/	0.0	-0.4	-2.1	/
O=C(Cn1cnc([N+](=O)[O-])c1)Nc1ccccc1C(F)(F)F	-10.9	-0.3	-1.2	6.8	/
COc1ccc2c(CC(=O)Nc3ccc(OC)c(NS(=O)(=O)c4ccc(F)cc4)c3)coc2c1	-13.4	-0.7	/	559.6*	-0.5
CC1CCN(C(=O)Cn2nnc(-c3ccccc3)n2)CC1	-2.7	2.6	2.9	-21.0	/
COC(=O)C1Sc2[nH]c(=O)sc2C2c3ccccc3OC(=O)C12 (stereo not given)	7.7	-1.2	?	15.0	/
COc1ccc(CNS(=O)(=O)c2ccc3c(c2)CCN3C(=O)C2CCC2)cc1	1.5	0.0	-1.1	412.1*	0.3
COC(=O)C1(Cc2ccc(O)cc2)OC(=O)C(O)=C1c1ccc(O)cc1 (stereo not given)	/	0.2	99.0*	380.6*	-0.4
Cc1ccc(NCCc2ccc(C)nc2)cc1	1.0	0.2	48.7	21.0	/
O=C1[C@@H]2Cc3c([nH]c4ccccc34)C(c3ccccc3)N2C(=O)CN1CCO (stereo not given in full)	1.8	-0.3	54.1	3.1	/
COc1ccc(C2=NOC(Cn3nc(C(=O)NCc4cccs4)cc3-c3ccccc3)C2)cc1 (stereo not given)	/	0.4	1.5	691.6*	0.2
CCN(CC)C(=O)Cn1cc(SCC(=O)NC2CCCC2)c2ccccc21	-1.3	-0.3	2.6	0.2	/
SMILES	PfM18AAP inh	HIF act	ALR H2O2 inh	SUMO Mot1 rescue	Mot1 SUMO dose
CCOc1ccc(C(=O)NNC2CC(=O)N(CCc3ccccc3)C2=O)cc1OC (stereo not given)	2.5	-0.1	-3.6	737.0*	-0.2
Cc1nc2ccccn2c1C(=O)/C=C/c1cccc([N+](=O)[O-])c1	-10.3	0.2	54.3	i	/
COc1ccc(C)cc1NC(=O)Cn1c(=O)oc2ccccc21	2.0	0.4	-1.4	486.3*	-0.5
COc1ccc(-c2cc3ccc(OCC(N)=O)cc3oc2=O)cc1OC	-16.8	2.3	-10.6	97.9	/
S=C(NCc1ccc(Cl)cc1)Nc1ccc(Cl)cc1Cl	3.5	0.9	/	-8.9	/
c1ccc(OCCCc2nc(-c3cccnc3)no2)cc1	-8.3	0.0	1.5	455.7*	1.1
Nc1cccc2c1C(=O)N(c1ccccc1)C2=O	/	/	11.6	667.9*	0.3
Cc1cccc(C)c1OCC(=O)NNC(=S)NC(=O)C1CC1	16.4	-0.1	15.2	137.6	/
O=C(CSc1nnc(CNC(=O)c2ccccc2)o1)Nc1ccc2c(c1)OCO2	-7.1	-0.3	13.9	-5.8	/
COc1ccc(OC(=O)COc2ccc(C)cc2)cc1	6.1	0.2	6.1	3.7	/
CC1C(=O)CC(c2ccccc2)NC1c1ccccc1 (stereo not given)	-2.9	0.7	-3.9	788.9*	0.3
Cc1cc(C)n(C(=O)CNC(=O)c2ccc3c(c2)OCCO3)n1	-19.7	0.4	-9.3	601.1*	0.0
O=C(O)c1ccc(N=C2NC(=O)C(CO)(CO)S2)cc1	-8.6	0.5	-8.1	767.5*	-0.1
Cc1ccc(N(NC(=O)C(O)(c2ccccc2)c2ccccc2)C(=O)CCl)cc1	6.4	-0.2	13.3	60.0	/
O=C(NCCCn1ccnc1)Nc1cccc2ccccc12	-7.1	/	-15.9	762.5*	0.1
CCc1cc2c(=O)c(-c3nc4ccccc4[nH]3)coc2c(CN2CCCCC2)c1O	5.3	0.4	4.5	477.5*	-0.6
O=C(C1CCN(S(=O)(=O)N2CCC3(CC2)OCCO3)CC1)N1CCC(Cc2ccccc2)CC1	-5.6	-0.2	-4.3	398.5*	0.5
Cc1ccc(NC(=O)CN2C(=O)COc3ccc(S(=O)(=O)N4CCOCC4)cc32)cc1F	0.6	-0.8	/	499.9*	0.3
CCn1c(=O)c([N+](=O)[O-])c(Cl)c2ccccc21	-94.4	3.3	5.5	97.8	/
COc1ccc(C(=O)N/N=C/c2ccccn2)cc1OC	10.8	0.0	-3.6	318.7	/
CC(=O)c1ccccc1C(=O)N1CCCC(N2CCN(Cc3ccc4c(c3)OCO4)CC2)C1 (stereo not given)	3.1	-0.9	-1.2	360.3*	0.4
O=C1CC(c2cccc(Br)c2)C2=C(COC2=O)N1 (stereo not given)	-0.6	-0.1	0.2	386.5*	1.0
Cn1c(=O)c2c(nc(N/N=C/c3ccc(OC(=O)c4ccco4)cc3)n2Cc2ccccc2Cl)n(C)c1=O	-6.7	0.0	-3.9	+	0.2
Cc1ccc(N(CC(=O)NCCc2ccc(Cl)cc2)S(=O)(=O)c2c(C)noc2C)cc1	-3.1	-0.6	-2.2	509.9*	-0.3
CCOc1ccc(S(=O)(=O)N2CCC(C(=O)NCc3ccncc3)CC2)cc1	-11.8	0.2	-1.5	0.2	/
